# According to PubChem BioAssay AID488969 (Vanderbilt High Throughput Screening Facility, 2010):
# Over roughly 110,000 compounds, “z-score” has its median near -0.1; the highest 2% begin near 2. This excerpt belongs to a sample that is enriched for the highest values. Activity calls are given as the source filed them.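 The calls were made as follows: active = z-score in the third read window above 3 or below -3; inactive = the rest.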
# Biological target: Metabotropic glutamate receptor 8 (Rattus norvegicus) (UniProt P70579)
# Sequence (P70579 whole entry, looked up): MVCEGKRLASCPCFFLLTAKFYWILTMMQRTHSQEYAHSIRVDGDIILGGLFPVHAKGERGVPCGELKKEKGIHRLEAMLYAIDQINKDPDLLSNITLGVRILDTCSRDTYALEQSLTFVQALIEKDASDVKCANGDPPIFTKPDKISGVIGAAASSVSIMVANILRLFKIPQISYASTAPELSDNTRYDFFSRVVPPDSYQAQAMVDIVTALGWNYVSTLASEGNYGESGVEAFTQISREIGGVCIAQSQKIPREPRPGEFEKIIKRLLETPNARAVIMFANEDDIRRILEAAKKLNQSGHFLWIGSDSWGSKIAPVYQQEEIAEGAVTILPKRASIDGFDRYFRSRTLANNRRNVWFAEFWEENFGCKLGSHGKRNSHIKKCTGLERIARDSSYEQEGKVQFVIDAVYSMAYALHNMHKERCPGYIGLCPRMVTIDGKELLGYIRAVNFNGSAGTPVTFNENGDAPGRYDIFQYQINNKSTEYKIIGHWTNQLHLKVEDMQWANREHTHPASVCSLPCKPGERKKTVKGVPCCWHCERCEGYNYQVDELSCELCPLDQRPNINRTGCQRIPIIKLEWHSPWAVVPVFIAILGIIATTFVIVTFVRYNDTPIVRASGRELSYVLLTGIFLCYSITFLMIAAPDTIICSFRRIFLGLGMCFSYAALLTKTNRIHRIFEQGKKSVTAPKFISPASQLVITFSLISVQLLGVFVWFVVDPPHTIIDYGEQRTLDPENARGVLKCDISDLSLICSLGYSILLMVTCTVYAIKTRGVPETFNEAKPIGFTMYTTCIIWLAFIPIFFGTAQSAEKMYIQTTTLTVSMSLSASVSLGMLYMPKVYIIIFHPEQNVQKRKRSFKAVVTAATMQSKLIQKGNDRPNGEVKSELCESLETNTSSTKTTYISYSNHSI
# Experiment: rat mGluR8 modulators via GIRK flux, primary screen, cell-based, thallium flux, HTS (AID 488969)
# Details: HEK293 rat mGluR8, GIRK (G protein-gated inwardly rectifying potassium channel) thallium flux, FluoZin2; at 10 µM; stronger effect = higher value; submaximal glutamate (EC20) added with thallium
row,Compound,z-score
1,COc1ccc(OCC(=O)NNC(=O)c2cccs2)cc1,0.919
2,CCOC(=O)Cc1csc(SCC(=O)Nc2cccc(Cl)c2)n1,0.368
3,O=C(Oc1ccc(-c2nnco2)cc1)N(c1ccccc1)c1ccccc1,0.519
4,CCOC(=O)c1[nH]c(C)c(C(=O)NC2CCCCC2)c1C,3.27 (active)
5,CC1CCCCN1C(=O)Nc1cccc(Cl)c1 (configuration not stated),0.789
6,O=C(Oc1ccc(N2C(=O)CCC2=O)cc1)c1ccco1,-0.374
7,CCOc1ccc(C(=O)NCCc2ccccc2)cc1,0.0133
8,C/C(=N\NC(=O)OC(C)(C)C)c1cccc([N+](=O)[O-])c1,-0.272
9,Cn1nnc(NC(=O)COc2ccc(C3CCCCC3)cc2)n1,0.85
10,COc1ccc(-c2nc(N)n(C(=O)c3ccc(C)cc3)n2)cc1,0.106
11,CCCCC(=O)Nc1ccc(C(=O)NNC(=O)CCCOc2ccc(Cl)cc2Cl)cc1,-0.184
12,Cc1ccc(S(=O)(=O)N(C)/C(=N/S(=O)(=O)c2ccccc2)c2ccccc2)cc1,-0.162
13,COC(=O)c1cn(-c2ccccc2)c(C)c1C(=O)OC,-0.11
14,COc1ccc(CN2C(=O)c3ccccc3C(/C=N\OCc3ccc(C)cc3)C2=O)cc1 (configuration not stated),2.42
15,Cn1ncc(Br)c1C(=O)N/N=C/c1cccc(OC2CSC2)c1,-0.309
16,COC(=O)/C=C1\C(=O)N(c2nc3ccc(OC)cc3s2)C(=S)N1c1ccc(F)cc1,0.0125

row,Compound,z-score
1,O=C1CCCc2c1[nH]c1ccc(CN3CCCCC3)cc21,0.129
2,Cc1cc(/C=C2/NC(=O)NC2=O)c(C)n1-c1ccccn1,-0.389
3,S=C(c1ccccc1)N1CCCc2ccccc21,-0.863
4,COc1ccc(/C=N/NC(=O)C[n+]2ccccc2)c(OC)c1OC,-0.273
5,CC(C)c1nc(N2CCOCC2)c(C#N)c2c1CCCC2,6.82 (active)
6,C[N+]1=C(/C=C/Nc2ccccc2Cl)C(C)(C)c2ccccc21,0.3
7,O=c1c2ccccc2nc(N/N=C/c2ccc(O)cc2)n1O,-0.0395
8,CN1C2C=C3C(C#N)=C(N)C(C#N)(C#N)C(c4ccc(Br)cc4)C3C1CC2 (configuration not stated),0.361
9,Cc1ccc(Cn2c(SCC(=O)NCC3CCCO3)nc3c(sc4ccccc43)c2=O)cc1 (configuration not stated),2.06
10,O=C(O)C1CCCCC1C(=O)NCc1cn2ccccc2n1 (configuration not stated),-0.352
11,CCc1nnc(NC(=O)C2CC(=O)N(c3ccc4c(c3)OCCO4)C2)s1 (configuration not stated),-0.124
12,COc1cccc(C2c3c(oc4ccc(F)cc4c3=O)C(=O)N2CCN2CCOCC2)c1OC (configuration not stated),-0.574
13,CCn1c(-c2c[nH]c3ccccc23)n[nH]c1=S,-0.0356
14,Cc1ccc2nsnc2c1NC(=S)NC(=O)c1ccco1,6.75 (active)
15,S=C(Nc1ccc(Cl)cc1Cl)Nc1ccccc1Oc1ccccc1,4.54 (active)
16,COCc1ccc(O)c2ncccc12,-0.0472
